The list is not random: actives were taken first. Their share in the collection is about 4.6%.
D1 antag: antagonists of human D1 dopamine receptor; 360,000 compounds, 3.2% hits; activity change, negative = inhibition, % at 10 µM; HEK293 TREx D1 cells, calcium flux, dopamine EC80; stronger effect = lower value; P21728; in the data active = activity change below about -30%; note: % is set by controls: 0 for no effect and ±100 for the full control effect
Target sequence (P21728 whole entry, looked up): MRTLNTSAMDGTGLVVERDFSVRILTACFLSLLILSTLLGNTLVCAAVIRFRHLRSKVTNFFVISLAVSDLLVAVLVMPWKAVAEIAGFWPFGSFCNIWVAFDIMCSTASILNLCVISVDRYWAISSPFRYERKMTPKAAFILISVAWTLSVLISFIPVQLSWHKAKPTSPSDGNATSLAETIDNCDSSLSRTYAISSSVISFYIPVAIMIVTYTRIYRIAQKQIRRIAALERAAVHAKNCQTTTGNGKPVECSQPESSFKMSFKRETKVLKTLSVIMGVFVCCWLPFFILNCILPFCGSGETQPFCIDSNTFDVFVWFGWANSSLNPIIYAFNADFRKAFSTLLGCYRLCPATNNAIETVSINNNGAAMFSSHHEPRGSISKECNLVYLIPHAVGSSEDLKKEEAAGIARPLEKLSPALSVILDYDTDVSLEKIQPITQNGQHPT
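Allosteric or orthosteric antagonism assessed as attenuation of the calcium response to EC80 dopamine, added 180 s after compound, in induced HEK293 Trex D1 cells loaded with no-wash calcium dye.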
D1 agonist: activates the human D1 dopamine receptor | 360,000 compounds, 1% hits | activation, % at 2 µM | HEK293 T-REx D1 cells, calcium flux, agonist mode | P21728; note: 0% is about no effect
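Agonism was scored from calcium flux recorded over 180 s (1 read/s) after pintool compound addition, following a 10-cycle baseline. Cells were inducible force-coupled HEK293 TREx D1, plated overnight at 30 C and loaded with no-wash calcium dye.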
TRHR enhancer: allosterically enhances the human TRH receptor; P34981; TRHR cells, fluo-8 calcium fluorescence, EC20 TRH enhancement; enhancement, % at 2 µM; 360,000 compounds, 0.66% hits; AID 493056; in the data active = enhancement above about 30%; note: 0% is about no effect
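Enhancer read-out: after compound pinning and an initial kinetic agonist-mode read, an EC20 of TRH (10 nM final) was injected and fluo-8 calcium signal (Ex 480/Em 530) followed at 1 s/cycle for 100 cycles in TRHR-expressing cells.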
TRHR ag: TRH receptor (human) agonism | 360,000 compounds, 0.18% hits | TRHR cells, calcium flux fluo-8, FDSS agonist mode | P34981 | AID 493084 | activation, % at 2 µM; note: 0% is about no effect
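Fluo-8-loaded TRHR cells; 10 s baseline, compound added, kinetic Ca2+ fluorescence read 1/s, agonist mode.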
D1 PAM: potentiators of human D1 dopamine receptor | AID 504651 | HEK293 TREx D1 cells, calcium flux, dopamine EC20 potentiation | potentiation, % at 10 µM | 360,000 compounds, 0.036% hits; in the data active = potentiation above about 30%; note: 0% is about no effect
* = called active by the depositor; . = no result shown; ! = not active in a repeat. Cut-off read from the data, not from the text of the source, unless noted: active = activation above about 30%; inactive = the rest.

SMILES	D1 antag	D1 agonist	TRHR enhancer	TRHR ag	D1 PAM
N#CC12CCCCC1CC1CCCCC1(C#N)N2Cc1ccccn1 (stereo not given)	-1	1	0	-1	2
COc1ccccc1C(=O)Nc1c(C(=O)N(CCN(C)C)Cc2ccco2)oc2ccccc12	-38*!	46*!	0	2	-14
C/C=C/c1ccc(OCCN2CCc3ccccc3C2)c(OC)c1	-24	-1	-2	-1	-14
C=CCNC(=O)Cn1nnc(-c2ccc(-c3ccc(OC)cc3)cc2)n1	43	3	-6	2	-8
O=C(NC(Cc1ccccc1)C(=O)O)/C(=C\c1ccccc1)NC(=O)c1ccc(Br)o1 (stereo not given)	2	4	-2	0	-3
Cc1ccc2nc(-c3cc(-c4ccccc4)no3)cn2c1	-53*	1	-1	0	-17
Cc1ccc(C(C)C)cc1NC(=O)Nc1ccc([N+](=O)[O-])cc1	-49*	17	-7	3	-14
COc1cccc(-c2ccc(=O)n(CC(=O)Nc3cc4c(cc3NC(C)=O)OCCO4)n2)c1	-3	2	-2	0	0
COc1ccc(Cl)cc1C(=O)NCCS(=O)(=O)N1CCN(c2ccccc2F)CC1	6	2	-5	0	-7
CC1C(c2ccccc2)N(C)C(c2ccccc2)C(C)C1(O)C#Cc1ccccc1 (stereo not given)	-1	11	39*	1	-4
CCC(C)[C@@H]1NC(=O)N(CCCN2CCCC2=O)C1=O (stereo not given in full)	-7	0	0	1	0
CCOc1ccc(NC(=O)COC(=O)c2cc(=O)c3ccccc3o2)cc1	0	1	-4	0	6
Cc1nc(C)c(CCNS(=O)(=O)c2ccc(C)c(C)c2)s1	-17	12	1	0	-6
O=C1CC(c2ccccc2)C(C(=O)Nc2ccccc2F)N1 (stereo not given)	-32*	-4	3	0	-1
CC(C)[C@H](NC(=O)N1CCn2c1nc1ccccc12)C(=O)N[C@H](Cc1ccccc1)C(=O)O	-3	1	-1	0	-8
Cc1ccc(SCc2ccc(C(=O)Nc3cc([N+](=O)[O-])ccc3C)cc2)cc1	-6	4	-2	2	-2
COc1cc(Cl)c(C)cc1Nc1nc2ccccc2c2nnc(C)n12	-4	3	33*	0	-3
CC(=O)Nc1ccc(S(=O)(=O)Nc2ccccc2N2CCOCC2)cc1Cl	-1	1	-9	1	8
O=C(NCCS(=O)(=O)N1CCN(c2ccccc2F)CC1)c1ccc(F)c(F)c1	-33*	0	-3	0	-12
COC(=O)Cc1c(O)ccn(CCc2ccc(S(N)(=O)=O)cc2)c1=O	3	9	2	0	-9
COc1ccc(OC)c(-c2cc(C(=O)Nc3cccc(Cl)c3C)no2)c1	-40*	9	-14	1	1
C/C(=N\Nc1ccc(C(=O)O)cc1)c1ccc(Cl)s1	4	50*	0	1	0
CCn1c(N2CCN(C(=O)c3ccco3)CC2)nc2ccccc21	8	3	1	0	-6
COc1ccc(NS(=O)(=O)c2ccc(N3CCOCC3)c(N)c2)cc1	-32*	23	4	2	7
Cc1ccc(NC(=S)Nc2ccc(OC(F)F)c(Cl)c2)cc1Cl	-22	23	-4	0	-12
SMILES	D1 antag	D1 agonist	TRHR enhancer	TRHR ag	D1 PAM
COc1ccc(N(C)S(=O)(=O)c2cccc(C(=O)Nc3cccc(C(=O)NC4CC4)c3)c2)cc1	-53*	6	0	0	-14
CCOC(=O)c1cc(-c2ccccc2)sc1NC(=O)CC(C)C	-31*	2	-2	1	-6
Cc1ccc(C2CC(c3cccs3)=NN2S(=O)(=O)c2ccc(C)cc2)cc1 (stereo not given)	-33*	7	1	2	-1
COc1ccc(OC)c(NC(=O)Cn2cc(C(=O)c3ccco3)c3ccccc32)c1	11	0	-3	0	2
COc1ccc2oc(C(=O)NCc3ccccc3CN3CCCC3)c(C)c2c1	-57*	6	5	1	.
COc1ccc(/C=C/C(=O)Nc2ccc(C)cc2)cc1	-65*	1	-6	-1	-2
CCc1ccccc1NC(=O)CSc1ncc2c(n1)-c1ccccc1N(Cc1ccc(C)cc1)S2(=O)=O	-37*	2	-2	0	-8
CCc1cc(C(=O)Nc2c(C)nn(Cc3ccc(C)cc3)c2C)no1	-9	-1	3	-2	2
COc1ccc(S(=O)(=O)N2CCCCCC2)cc1C(=O)NCc1ccc(C)cc1	-5	5	-5	0	-3
COC(=O)CN1C(C(=O)c2ccccc2)=C(OC(=O)c2ccc(F)cc2)c2ccccc2S1(=O)=O	-78*	0	-8	1	-1
O=C(C1CCN(CC2CC=CCC2)CC1)N(CCc1ccccc1)Cc1ccccc1 (stereo not given)	4	3	-6	1	-3
COc1ccc(-n2c(C)cc(C(=O)COC(=O)Cn3cnc4ccccc43)c2C)cc1	-22	8	-4	-1	-5
COCCCNc1c2c3c(cccc3[nH]c1=O)C(=O)c1ccccc1-2	-53*	809*	17	0	.
O=C(O)Cc1ccc2ocnc2c1	21	4	13	0	-4
NC(=O)c1ccc(/C=N/O)nc1	3	3	38*	0	1
C#CCN(C)Cc1ccccc1	13	1	-7	-1	-2
CCCN1CCc2c(sc(NC(=O)c3ccc(S(=O)(=O)N(C)c4ccccc4)cc3)c2C(=O)NC)C1	0	63*	0	20	2
CCOC(=O)c1nn(-c2ccc(C)cc2)c(=O)cc1OCC(=O)Nc1cc(C)ccc1OC	-42*	5	10	0	-6
CCCCc1ccc(S(=O)(=O)Nc2ccc(C)c(NS(C)(=O)=O)c2)cc1	-35*	23	8	0	-5
O=C(O)c1cccc2c3c([nH]c12)CCCC3	-30*	-3	2	0	2
C/C(N)=C(/C#N)C(=O)CSc1nnnn1-c1ccc(C)cc1	-44*	4	-27	0	-5
CCN(CC)S(=O)(=O)c1ccc(N2CCN(S(=O)(=O)c3ccccc3C#N)CC2)nc1	-83*	3	-5	1	-5
CCCOc1ccccc1OCC(=O)Nc1cc(Cl)ccc1-n1cncn1	-71*	6	5	0	-11
CC(NC(=O)CN1C(=O)COc2ccc(S(=O)(=O)N3CCCCCC3)cc21)c1ccccc1 (stereo not given)	-1	3	-2	0	-4
CC1CCCN(C(=O)COC(=O)/C=C/c2ccc(C(F)(F)F)cc2)C1 (stereo not given)	-47*	5	8	0	-17
